Consider 8 compounds from PubChem BioAssay (NCI).

Assay in all cases: NCI-60 one-dose screen, 48 h (100 = growth as untreated, 0 = no growth, -100 = all killed)
Holding throughout (conditions): 10 µM unless noted

Assay [1] concerns DU-145 prostate.
Assay [2] concerns K-562 leukemia.
Assay [3] deals with MALME-3M melanoma.
Assay [4] deals with MDA-MB-231 breast.
Assay [5] concerns RXF 393 renal.
The subject of assay [6] is SF-268 CNS.
Assay [7] deals with SF-295 CNS.
In assay [8] the test system is SF-539 CNS.
In assay [9] the test system is UACC-257 melanoma.
Assay [10] deals with M14 melanoma.
In assay [11] the test system is HCT-15 colon.
The test system of assay [12] is HT29 colon.
Assay [13] deals with SNB-75 CNS.
Assay [14] relates to SNB-19 CNS.
Assay [15] deals with U251 CNS.
Assay [16] concerns PC-3 prostate.
For assay [17], the system named is SK-MEL-5 melanoma.
Assay [18] has as its system UACC-62 melanoma.
The test system of assay [19] is LOX IMVI melanoma.
For assay [20], the system named is SK-MEL-28 melanoma.

The panel holds about 83,000 compounds, 20% with a hit somewhere; the sample as a whole holds those more often.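 Cell lines were cultured in 96-well plates, exposed to a single compound concentration, and assessed for percent growth 48 hours later.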 Values without a mark were called inactive. The source made the active and inactive calls. The calls were made as follows: active = growth percent below 10; inactive = the rest.

Turning to `CC(=O)OC1Oc2cc(C)c(C)cc2-c2oc(=O)c(-c3ccc(F)cc3)cc21` (configuration not stated), the growth in [1] was 75.8%; in assay [2] it was 6.83% (active); in assay [3], 65.3%; in assay [4], 77.7%; in [5] it was -1.93% (active); in [6], 55.5%. In addition, the growth is 80.5% in [7]; 72.7% in assay [8]; 96% in assay [9]; 38.5% in [10]; 46.6% in assay [11]; 16.1% in assay [12]. Further, the growth in [13] is 77.9%; in assay [14], 90.5%; in [15], 53.5%; in assay [16], 60.2%; in [17], 55.2%; in assay [18], 49.8%. Also, the growth in assay [19] was 60.2%; in assay [20] it was 64.2%.

In the case of `Cc1cc(O)c(C2=NN(c3ccc(S(N)(=O)=O)cc3)C(c3ccc(Cl)cc3)C2)c(C)c1Cl` (configuration not stated), the growth in [1] was 49.3%; in [2], 21%; in assay [3], 103%; in [4] it was 59%; in assay [5], 48.1%; in assay [6], 61.7%. Moreover, the growth is 20.4% in assay [7]; 79% in assay [8]; 74.1% in assay [9]; 39.1% in [10]; 65.2% in assay [11]; 55.1% in assay [12]. Also, the growth was 67.4% in assay [13]; 89.8% in assay [14]; 70% in [15]; 12.1% in [16]; 81.7% in assay [17]; 53% in assay [18]. Also, the growth in assay [19] is 52.4%; in [20], 76.3%.

As to `CCOC(=O)c1ccccc1SC(C[N+](=O)[O-])c1ccccc1` (configuration not stated), the growth in assay [1] was 90.9%; in assay [2], 56.8%; in [3], 98%; in assay [4] it was 96.6%; in [5], 62.9%; in assay [6], 104%. Besides, the growth in [7] was 99.7%; in assay [8], 90%; in assay [9] it was 84.4%; in assay [10], 68.9%; in assay [11], 59.6%; in [12] it was 5.22% (active). Further, the growth in assay [13] is 85.1%; in assay [14], 95.2%; in assay [15], 81.8%; in assay [16], 78%; in assay [17] it was 84.3%; in assay [18], 97.8%. Also, the growth was 30.9% in assay [19] and 98.3% in [20].

Regarding `COc1ccc(/C=C(/C(=O)N2CCN(c3ccccc3)CC2)c2cc(OC)c(OC)c(OC)c2)cc1O`, the growth is 4.21% (active) in assay [1]; 6.23% (active) in [2]; 60% in [3]; 19.5% in [4]; 20.4% in [5]; 36.9% in assay [6]. Further, the growth in [7] was 7.72% (active); in [8], -10.8% (active); in [9], 58.1%; in assay [10] it was 3.13% (active); in [11], 12.8%; in assay [12], 48.4%. For the same compound, the growth was 67.8% in assay [13]; 27.1% in assay [14]; 8.04% (active) in [15]; 23.4% in assay [16]; -13.7% (active) in assay [17]; 27.1% in [18]. The growth is 14.7% in assay [19] and 62.3% in assay [20].

For the compound `COc1ccc(C2CC(c3ccc(Nc4ccnc5cc(Cl)ccc45)cc3)=NN2c2ccccc2)cc1` (configuration not stated), the growth in assay [1] was 105%; in assay [2] it was 67.9%; in assay [3], 94.4%; in assay [4] it was 103%; in assay [5] it was 109%; in [6], 108%. Further, the growth is 107% in [7]; 88.2% in [8]; 97.4% in [9]; 99.6% in assay [10]; 87.2% in assay [11]; 52% in [12]. Further, the growth is 104% in [13]; 81.9% in [15]; 79.9% in assay [17]; 95% in assay [18]; 100% in assay [19]; 97.3% in assay [20].

Consider `COCCOCCOCc1n(Cc2ccc3ccccc3n2)c2ccccc2[n+]1Cc1ccc2ccccc2c1`, for which the growth is 24.6% in [1]; 2.47% (active) in [2]; -7.52% (active) in [3]; 8.58% (active) in [4]; -19.9% (active) in assay [5]; 20% in [6]. The growth in [7] was -12.3% (active); in assay [8], 15.8%; in assay [9], -8.67% (active); in assay [10], -0.723% (active); in assay [11], 78.3%; in assay [12], -4.5% (active). Moreover, the growth was -5.72% (active) in assay [13]; 11.6% in assay [14]; 12.4% in assay [15]; -94.1% (active) in assay [17]; -38.5% (active) in [18]; -76% (active) in assay [19]. Also, the growth in assay [20] was 8.66% (active).

For `Cc1cc(C)c(C#N)c(SCC(=O)c2sc3c(C#N)c(C)cc(C)[n+]3c2[O-])n1`, the growth in [1] is -6.34% (active); in [2], 5.26% (active); in assay [3] it was 17.5%; in [4], 15.2%; in assay [5], -21.5% (active); in assay [6] it was 22.9%. The growth is -52.3% (active) in assay [7]; -11.3% (active) in [8]; 51.9% in assay [9]; 12.2% in assay [10]; 15.9% in [11]; -26.1% (active) in assay [12]. For the same compound, the growth was 9% (active) in assay [13]; 75.5% in assay [14]; 7.69% (active) in [15]; 24% in assay [16]; 10.8% in [17]; 47.9% in [18]. The growth in assay [19] was 20.4%; in [20], 30.3%.

As to `CC(C)NC(=O)OCC#CCOC(=O)NC(C)C`, the growth is 111% in assay [1]; 87.9% in [2]; 92.6% in [3]; 103% in assay [4]; 113% in assay [5]; 110% in [6]. For the same compound, the growth in [7] was 82.8%; in assay [8], 109%; in assay [9] it was 105%; in [10], 101%; in [11], 108%; in assay [12], 104%. The growth in assay [13] was 89.5%; in assay [14] it was 97.5%; in [15], 99.5%; in [16], 97%; in assay [17] it was 106%; in [18] it was 99.6%. Further, the growth in [19] and in [20] was 104% throughout.
